Among the test systems are T-47D breast; BT-549 breast; MDA-MB-435 melanoma; SW-620 colon; MCF7 breast; HCT-116 colon; HCC-2998 colon; KM12 colon.
Experiment in all cases: NCI-60 one-dose screen, 48 h (100 = growth as untreated, 0 = no growth, -100 = all killed)
What all share (settings): 10 µM unless noted

Compounds without any hit were thinned out: in the full panel of roughly 83,000, 20% have a hit.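 96-well plates, one dose, 48 hours. Percent growth reported; active if below 10.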 Unmarked numbers belong to inactive results. Active and inactive are the calls of the source.

Regarding `Cc1cccc(/C=C2\CN(C(=O)OC(C)(C)C)C/C(=C\c3cccc(C)c3)C2=O)c1`, the growth is 87.8% in the assay on T-47D breast; 105% with BT-549 breast; 93.1% in the assay with MDA-MB-435 melanoma; 7.71% (active) in the assay on SW-620 colon; 23.2% in the assay with MCF7 breast; 11.2% in the assay on HCT-116 colon. Further, the growth is 103% in the assay with HCC-2998 colon and 74.1% with KM12 colon.
`O=C1Nc2ccccc2/C1=C/c1nc2ccccc2c(=O)[nH]1`: the growth with T-47D breast was 71.5%; in the assay with BT-549 breast, 95%; with MDA-MB-435 melanoma it was 104%; in the assay with SW-620 colon, 102%; with MCF7 breast it was 60.2%; with HCT-116 colon, 76.7%. In addition, the figures for the growth in the assay with HCC-2998 colon and in the assay with KM12 colon were 102% and 96.4%, respectively.
`C=C1C(=O)O[C@H]2[C@H]1CC/C(COC(=O)/C=C\C(=O)NCc1ccc(Cn3c(=O)sn(CCI)c3=O)cc1)=C\CC[C@@]1(C)O[C@@H]21`: the growth in the assay with T-47D breast is 57.6%; in the assay with BT-549 breast, 71.9%; in the assay on MDA-MB-435 melanoma, 44.9%; in the assay with SW-620 colon, 8.21% (active); in the assay on MCF7 breast, 24.8%; in the assay on HCT-116 colon, 19%. The growth with HCC-2998 colon is 83.9%; with KM12 colon, 97.4%.
As for `CCOC(=O)C1=C(C)NC(=O)NC1c1c(Cl)n(CCCl)c2ccccc12` (stereo not given), the growth in the assay with T-47D breast is 101%; in the assay on BT-549 breast it was 92%; in the assay with MDA-MB-435 melanoma, 101%; with SW-620 colon, 96.8%; in the assay on MCF7 breast, 98.7%; in the assay with HCT-116 colon, 95.1%. In addition, the growth was 96.3% in the assay on HCC-2998 colon and 97.4% with KM12 colon.
In the case of `Cn1cc(-c2csc(-c3c[nH]c4ccc(Br)cc34)n2)c2ccnc(Cl)c21`, the growth in the assay on T-47D breast is 25.9%; with BT-549 breast, 84.1%; in the assay on MDA-MB-435 melanoma, 78.5%; with SW-620 colon, 8.27% (active); with MCF7 breast, 46.6%; in the assay on HCT-116 colon, 49.8%. For the same compound, the growth was 82.9% in the assay on HCC-2998 colon and 50.8% with KM12 colon.
`c1ccc([P+](c2ccccc2)(c2ccccc2)c2ccc3c4ccc([P+](c5ccccc5)(c5ccccc5)c5ccccc5)c5cccc(c6cccc2c63)c54)cc1`: the growth with T-47D breast is 23.6%; in the assay on BT-549 breast it was -1.26% (active); with MDA-MB-435 melanoma, 3.29% (active); with SW-620 colon, 10%; with MCF7 breast, 16.1%; with HCT-116 colon, 8.67% (active). Further, the growth was 17.9% in the assay with HCC-2998 colon and -9.19% (active) in the assay on KM12 colon.
As for `Cc1csc(Nc2nc(-c3ccccn3)nc(C(Cl)(Cl)Cl)n2)n1`, the growth with T-47D breast is 78.8%; in the assay with BT-549 breast, 110%; in the assay with MDA-MB-435 melanoma, 82.3%; in the assay with SW-620 colon, 86.3%; in the assay with MCF7 breast it was 84.2%; in the assay on HCT-116 colon, 75%. The growth in the assay on HCC-2998 colon was 107%; in the assay with KM12 colon, 82.8%.
`O=C(CN1C(=O)S/C(=C\C(Cl)=C\c2ccccc2)C1=O)NCCc1ccc(O)cc1`: the growth in the assay on T-47D breast is 11.4%; with BT-549 breast, 22.1%; in the assay with MDA-MB-435 melanoma, 2.68% (active); in the assay with SW-620 colon, 4.78% (active); with MCF7 breast, 20.1%; with HCT-116 colon, -78.8% (active). Also, the growth in the assay on HCC-2998 colon was 66.8%; in the assay on KM12 colon, 5.78% (active).
Take `Cc1ccc2c(n1)C(=O)C(Br)=C(CC(C)C)C2=O`: the growth in the assay with T-47D breast is 82%; in the assay with BT-549 breast, 99.4%; in the assay on MDA-MB-435 melanoma, 104%; with SW-620 colon, 64%; in the assay with MCF7 breast, 93.2%; in the assay on HCT-116 colon it was 61.6%. Moreover, the growth was 105% in the assay on HCC-2998 colon and 99.3% with KM12 colon.
With `COc1ccc(C(C)=O)cc1S(=O)(=O)Nc1c(N)nc(SC)[nH]c1=O`, the growth in the assay on T-47D breast is 116%; in the assay on BT-549 breast, 117%; in the assay with MDA-MB-435 melanoma, 97.7%; in the assay with SW-620 colon it was 101%; in the assay with MCF7 breast it was 92.9%; in the assay on HCT-116 colon it was 100%. Further, the results for the growth in the assay with HCC-2998 colon and in the assay with KM12 colon were 99% and 96.7%, respectively.
In the case of `CCN1CCN(C(=O)[C@]23CCC(C)(C)C[C@@H]2C2=CC[C@@H]4[C@@]5(C)CCC(=O)C(C)(C)[C@@H]5CC[C@@]4(C)[C@]2(C)CC3)CC1`, the growth with T-47D breast is 56.4%; in the assay with BT-549 breast, 58.6%; with MDA-MB-435 melanoma, 33.9%; with SW-620 colon, 31.8%; in the assay with MCF7 breast it was 39.9%; in the assay on HCT-116 colon, 19.1%. For the same compound, the values for the growth with HCC-2998 colon and with KM12 colon were 62.8% and 41.2%, respectively.
As to `CC1CN(S(=O)(=O)c2oc(-c3ccc(Cl)cc3)nc2C#N)CC(C)O1` (stereo not given), the growth in the assay on T-47D breast is 27%; in the assay on BT-549 breast, 89%; with MDA-MB-435 melanoma, 86.4%; in the assay with SW-620 colon it was -66.1% (active); in the assay on MCF7 breast it was 55.2%; with HCT-116 colon, -53.4% (active). The values for the growth in the assay on HCC-2998 colon and in the assay on KM12 colon were 105% and 100%, respectively.
As to `CCC(C(=O)[C@@H](C)[C@@H](O)[C@H](C)[C@@H]1O[C@@H]([C@@H](CC)C(=O)ONC(=O)c2ccccc2)CC[C@@H]1C)[C@H]1O[C@]2(C=CC(=O)[C@]3(CC[C@@](C)([C@H]4CC[C@](O)(CC)[C@H](C)O4)O3)O2)[C@H](C)C[C@@H]1C` (stereo not given in full), the growth in the assay on T-47D breast was 21.4%; with BT-549 breast, 6.21% (active); in the assay with MDA-MB-435 melanoma it was 20.8%; in the assay on SW-620 colon, 19.7%; in the assay on MCF7 breast it was 3.51% (active); in the assay with HCT-116 colon, -36.9% (active). The values for the growth in the assay with HCC-2998 colon and with KM12 colon were 20.7% and 16.2%, respectively.
On to `N=C(N)c1ccc(-c2ccc(-c3ccc(Cl)c(Cl)c3)s2)nc1`, for which the growth with T-47D breast is 56.2%; in the assay with BT-549 breast it was 87.5%; in the assay on MDA-MB-435 melanoma, 10.8%; with SW-620 colon, -56.6% (active); in the assay with MCF7 breast it was -64.6% (active); with HCT-116 colon it was -50.8% (active). The growth is -61.9% (active) with HCC-2998 colon and -74.6% (active) in the assay on KM12 colon.
In the case of `COc1ccc(C(=O)N2c3ccccc3Sc3ccccc32)c(OC)c1`, the growth in the assay on T-47D breast is 41.5%; in the assay with BT-549 breast it was 16.9%; in the assay on MDA-MB-435 melanoma it was -43% (active); with SW-620 colon it was 24.8%; in the assay on MCF7 breast, 19.9%; in the assay on HCT-116 colon, 9.42% (active). Also, the growth is 12.8% in the assay on HCC-2998 colon and 14.3% in the assay with KM12 colon.

These data come from PubChem BioAssay (NCI).
